# This is a sample that favours compounds with a hit; in the whole collection about 2.3% have one here.
# GLD-1 TGE inh: GLD-1-TGE RNA interaction inhibition (C. elegans); 320,000 compounds, 0.44% hits; purified GLD-1 + fluorescein TGE RNA, fluorescence polarization; Q17339; AID 2280; inhibition, % at 5.96 µM;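 active = percent inhibition above a per-plate cutoff, the plate mean of test compounds plus 3 SD, cut at about 30% in these data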
# MCL1-BIM inh: inhibitors of human MCL1 binding to BIM-BH3 peptide. GST-MCL1 / FITC-Bim-BH3 fluorescence polarization. inhibition, % at 10.9 µM. 320,000 compounds, 0.68% hits. AID 2057;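 active = inhibition above the mean inhibition of all tested compounds plus 3 SD, set per campaign, cut at about 40% in these data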;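 note: higher means more loss of mP so more displacement of Bim peptide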
# Target sequence (Q07820 whole entry, looked up): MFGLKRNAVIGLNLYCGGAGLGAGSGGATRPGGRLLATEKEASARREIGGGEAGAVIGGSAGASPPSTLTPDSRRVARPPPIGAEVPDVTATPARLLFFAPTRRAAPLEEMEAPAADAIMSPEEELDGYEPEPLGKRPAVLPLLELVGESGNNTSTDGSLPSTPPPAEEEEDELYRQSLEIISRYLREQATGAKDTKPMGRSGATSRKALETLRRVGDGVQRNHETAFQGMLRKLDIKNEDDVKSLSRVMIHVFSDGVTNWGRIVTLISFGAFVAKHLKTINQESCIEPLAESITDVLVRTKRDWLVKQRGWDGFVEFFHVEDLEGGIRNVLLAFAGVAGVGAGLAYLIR
# Mcl-1 Bim block: human Bim-Mcl-1 interaction inhibition | Q07820 | Bead-based flow cytometry, Bim peptide-Mcl-1 binding | inhibition, % at 10 µM | 190,000 compounds, 0.1% hits | AID 1009; in the data active = inhibition above about 40%
# Mcl1-Bid inh: Mcl-1/Bid interaction inhibition. 220,000 compounds, 0.97% hits. inhibition, % at 21.7 µM. TR-FRET Mcl-1/Bid-Dy647 peptide binding, 1536-well. Q07820;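 active = compounds that cut the binding signal by more than half at the single screening dose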;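 note: His-tagged Mcl-1 with europium anti-His antibody binding Bid BH3 peptide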
# Bcl-xL primary: blocks human Bcl-xL binding to Bim BH3 peptide; Q07817; AID 2129; 320,000 compounds, 0.7% hits; inhibition, % at 10.9 µM; GST-Bcl-xL / FITC-Bim BH3 peptide fluorescence polarization;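 active = inhibition above the mean of all tested compounds plus 3 SD, cutoff set per campaign, cut at about 30% in these data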;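 note: inhibitors lower millipolarization by displacing the labeled peptide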
# Target sequence (Q07817 whole entry, looked up): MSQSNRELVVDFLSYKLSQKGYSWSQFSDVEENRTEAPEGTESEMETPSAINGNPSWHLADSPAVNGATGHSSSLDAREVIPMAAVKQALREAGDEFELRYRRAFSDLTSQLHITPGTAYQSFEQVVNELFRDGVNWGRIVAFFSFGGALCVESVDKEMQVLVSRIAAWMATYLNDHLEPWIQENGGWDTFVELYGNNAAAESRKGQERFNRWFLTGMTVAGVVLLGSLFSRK
# Mcl1-Noxa inh: Mcl-1/Noxa interaction inhibition. Q07820. TR-FRET Mcl-1/Noxa peptide binding, 2 h. inhibition, % at 21.7 µM. 220,000 compounds, 1.5% hits. AID 1022;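 active = compounds that cut the protein-peptide binding signal by more than 50% relative to plate controls in a single-dose test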;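 note: His-tagged Mcl-1 with rhodamine Noxa BH3 peptide and terbium anti-His antibody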
# Numbers stand for hits; – = inactive; · = not tested or not shown.
SMILES,GLD-1 TGE inh,MCL1-BIM inh,Mcl-1 Bim block,Mcl1-Bid inh,Bcl-xL primary,Mcl1-Noxa inh
Cc1ccc(S(=O)(=O)NN2C(=O)/C(=C/c3ccccn3)SC2=S)cc1,–,–,–,–,–,–
Oc1ccc2cccnc2c1,–,44.6,–,–,40.3,–
CC1(C)Cc2c(c(-c3ccco3)nc3sc4c(NCCO)ncnc4c23)CO1,–,–,–,–,–,54
O=C(O)c1cccc(NC2=C(Cl)C(=O)c3ccccc3C2=O)c1,·,·,–,–,·,86.6
Cc1cc(/C=C2\SC(=S)N(C)C2=O)c(C)n1-c1ccc(O)cc1,–,–,·,–,–,–
Cc1nn(CC(=O)NCC(C)c2ccccc2)c(=O)c2cccn12 (stereo unspecified),–,–,·,·,–,·
CCC(C)OC(=O)C1=C(C)NC2=C(C(=O)C(C(=O)OC)C(C)C2)C1c1ccc(N(C)C)cc1 (stereo unspecified),–,–,–,–,–,59.9
CC(NC(=O)CN1c2cccc3cccc(c23)S1(=O)=O)c1ccc(S(N)(=O)=O)cc1 (stereo unspecified),–,–,·,·,–,·
O=C(COc1cccc(F)c1)Nc1nc(-c2cccnc2)cs1,–,–,·,·,–,·
CCc1nnc(NC(=O)CCC(=O)N2CCC(Cc3ccccc3)CC2)s1,–,–,·,·,–,·
COc1cc(C2Nc3cc(C)c(C)cc3NC3=C2C(=O)CC(C)(C)C3)ccc1OC(C)=O (stereo unspecified),–,–,·,·,–,·
CCOc1cnn(Cc2ccccc2)c(=O)c1SCc1ccccc1,–,–,–,–,–,70.2
O=C(CN1CCCCCC1)Nc1ccccc1C(=O)Nc1ccccc1,–,–,·,·,–,·
CCCn1c(NCc2ccco2)nc2c1c(=O)n(C)c(=O)n2C,–,–,–,–,–,–
COc1ccccc1NC(=O)CSc1nnc2ccc(-c3cccnc3)nn12,–,–,–,–,–,–
O=C(Nc1ccc(N2CCN(C(=O)c3ccccc3)CC2)cc1)c1ccc(Br)o1,–,–,–,–,–,–
Clc1ccccc1CN1CCC(Cc2ccccc2)CC1,–,–,–,54,–,–
COc1cc(CC2COC(c3ccc(O)c(OC)c3)C2COC(C)=O)ccc1O (stereo unspecified),–,–,·,–,–,70.2
O=C(Nc1cc(S(=O)(=O)N2CCCCC2)ccc1Oc1ccccc1)C1=COCCO1,–,–,·,·,–,·
CCOC(=O)c1c2c3c(cccc3[nH]c1=O)C(=O)c1ccccc1-2,–,47,–,–,54,–
COc1cc(/C=C(/C#N)c2nc3ccccc3[nH]2)ccc1OCC(=O)Nc1ccccc1C(C)C,–,–,–,59.4,–,–
O=C(COc1ccccc1)NC1CCCc2ccccc21 (stereo unspecified),–,–,–,–,–,–
CCn1cc(C(=O)Nc2ccccc2C(=O)OC)cn1,–,–,·,·,–,·
O=C(NCCCO)c1ccc2nc(-c3ccco3)c(-c3ccco3)nc2c1,·,·,–,–,·,91.3
Nc1ccc2nc(-c3ccc(Cl)cc3)[nH]c2c1,–,–,–,–,–,84.7
SMILES,GLD-1 TGE inh,MCL1-BIM inh,Mcl-1 Bim block,Mcl1-Bid inh,Bcl-xL primary,Mcl1-Noxa inh
COc1cc(/C=N\Nc2nc(-c3ccc(C)cc3)c(NC(C)=O)s2)ccc1O,–,–,·,–,–,83.3
Cc1ccc(C(=O)OCC(=O)Nc2ccccc2)cc1NC(=O)c1ccco1,–,–,–,–,–,–
Cc1nc2ccccc2c(=O)n1-c1ccc(F)c(NS(=O)(=O)c2ccccc2F)c1,–,–,·,·,–,·
CC(=O)Nc1ccc(S(=O)(=O)NCc2nc(-c3ccc(C)cc3)no2)cc1,–,–,·,·,–,·
CC(=O)Oc1cccc(N2C(=O)c3cccc4c([N+](=O)[O-])ccc(c34)C2=O)c1,–,–,·,·,–,·
Cc1ccc2c(c1)c(C)c(C)n2CC(O)Cn1nc(C)c(Br)c1C (stereo unspecified),–,–,58,–,–,–
COc1ccc(N(CC(=O)Nc2c(C)n(C)n(-c3ccccc3)c2=O)S(=O)(=O)c2ccc(C)cc2)cc1OC,–,–,·,·,–,·
Cc1cc(C)n(CCC(=O)N=Nc2c(O)[nH]c3ccc(Br)cc23)n1,–,–,·,–,–,–
CCOC(=O)C1=C(c2ccccc2)NC(=O)NC1c1ccc(OC)cc1 (stereo unspecified),–,–,–,–,–,–
S=c1[nH]nc(-c2c[nH]c3ccccc23)o1,–,–,·,·,–,·
COc1ccc(/C=C2/SC(=S)N(c3ccc(S(=O)(=O)Nc4nccs4)cc3)C2=O)cc1,–,–,·,–,–,101.0
NC(=O)COc1c(-c2ccccc2)oc2ccccc2c1=O,–,–,–,97.5,–,–
CC(NC(=O)c1cc2cc(F)ccc2[nH]1)c1ccccc1 (stereo unspecified),–,–,·,·,–,·
CCN(CC)S(=O)(=O)c1ccc(NC(=O)Nc2cccc(C(F)(F)F)c2)cc1,–,–,–,100.6,–,–
Cc1ccccc1C1C(C#N)=C2NC(=O)c3c(sc4c3CCCCC4)N2C2=C1C(=O)CC(C)(C)C2 (stereo unspecified),101.1,–,–,–,–,–
COc1cc(/C=C(\CC(=O)O)c2nc3ccccc3s2)cc(OC)c1O,–,–,–,–,–,58
CCC(C)(C)n1nnnc1C(c1ccc(O)c(OC)c1)N1CCN(c2nc3ccccc3s2)CC1 (stereo unspecified),–,–,–,–,–,68
COc1cccc(CC(=O)OCC(=O)N(C)CC(=O)Nc2ccc(F)cc2)c1,–,–,·,·,–,·
CSc1nc(SCCO)c2sc3nc(-c4ccco4)c4c(c3c2n1)CC(C)(C)OC4,·,·,–,85,·,99
CC1CCCCC12NC(=O)N(CC(=O)OCC(=O)N(C)C1CCCCC1)C2=O (stereo unspecified),–,–,·,·,–,·
CCOc1cc(/C=N/NC(=O)c2ccc(-c3csc(Nc4ccc(C)cc4)n3)cc2)ccc1OCC(=O)O,·,·,–,–,·,86.1
Nc1nc2nc(SCC(=O)N3CCCc4ccccc43)[nH]c2c(=O)[nH]1,–,–,–,–,–,59
O=C(N=Nc1c(O)[nH]c2ccccc12)c1cc(-c2ccc(F)cc2)n[nH]1,–,–,–,–,–,52.0
Cc1sc(NC(=O)c2ccco2)c(CN2CCCCC2)c1C,–,–,–,–,38,–
CCCCC(=Nc1ccc(N)cc1)C1=C(O)C(C(=O)OC)C(C)(C)CC1=O (stereo unspecified),–,–,–,–,32,–
SMILES,GLD-1 TGE inh,MCL1-BIM inh,Mcl-1 Bim block,Mcl1-Bid inh,Bcl-xL primary,Mcl1-Noxa inh
Cc1ccc(CNC(=O)COc2ccc(C)nc2[N+](=O)[O-])cc1,–,–,–,–,–,–
COc1ccccc1C(CNC(=O)c1cccc(S(=O)(=O)NCc2ccccc2)c1)N(C)C (stereo unspecified),–,–,·,·,–,·
FC(F)(F)c1ccccc1CN1CCC(Cc2ccccc2)CC1,–,–,·,·,–,·
CC(/C=C1\SC(=S)N(CCCC(=O)Nc2ccc(C(=O)O)c(O)c2)C1=O)=C\c1ccccc1,–,–,–,94.0,–,111.2
CC1CCCCC1NC(=O)CN(C)S(=O)(=O)c1ccc2c(c1)CCC(=O)N2 (stereo unspecified),–,–,·,·,–,·
O=C(O)CC(Sc1n[nH]c(=S)s1)C(=O)O (stereo unspecified),–,–,·,–,–,–

# Compound activity as filed in PubChem.
